In PubChem BioAssay (EPA / NIEHS):
Results filed as inconclusive are left out. Calls of active or inactive are those of the source. How the source made its calls, unless noted: active means hit-call score of the fitted dose curve at least 0.9, where 1 is the maximum; inconclusive means response in the unintended direction; inactive means score below 0.9.

Legend:
[1] = Tanguay_ZF_120hpf_PFIN_legacy: (Legacy) Oregon State University Tanguay Lab 120 Hour Post-fertilization zebrafish Assay for Pectoral Fin Malformation (AID 2283648);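 further: each larva judged yes or no for fin defect by brightfield with dead larvae skipped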
Procedure, shortened: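 Binary pectoral fin malformation call at 120 hpf by brightfield microscopy; 5D wild-type zebrafish, chorion removed at 4 hpf, one embryo per well from 6 hpf, static exposure at 28C; DMSO (0.64% final) as baseline.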

[2] = Tanguay_ZF_120hpf_CFIN_legacy: (Legacy) Oregon State University Tanguay Lab 120 Hour Post-fertilization zebrafish Assay for Caudal Fin Malformation (AID 2283649)
Procedure, shortened: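 Binary brightfield scoring of caudal fin defects at 120 hpf after static, light-shielded exposure at 28C from 6 hpf. Tropical 5D embryos, chorion removed with pronase at 4 hpf, final DMSO 0.64%.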

[3] = Tanguay_ZF_120hpf_PIG_legacy: (Legacy) Oregon State University Tanguay Lab 120 Hour Post-fertilization zebrafish Assay for Pigmentation Malformation (AID 2283650);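 further: dechorionated Tropical 5D zebrafish embryos exposed singly from 6 to 120 hpf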
Procedure, shortened: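 Brightfield scoring of pigmentation malformation at 120 hpf, recorded as binary present/absent per larva. Exposure: dechorionated 5D wild-type embryos, one per well, static from 6 hpf at 28C, final DMSO 0.64% (vol/vol). Dead embryos not scored.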

[4] = Tanguay_ZF_120hpf_CIRC_legacy: (Legacy) Oregon State University Tanguay Lab 120 Hour Post-fertilization zebrafish Assay for Circulatory Malformation (AID 2283651)
Procedure, shortened: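 Static exposure, 6–120 hpf, 28C, sealed and dark; one dechorionated 5D embryo/well; DMSO 0.64% v/v final. Binary circulation endpoint by brightfield; dead embryos not scored.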

[5] = Tanguay_ZF_120hpf_SWIM_legacy: (Legacy) Oregon State University Tanguay Lab 120 Hour Post-fertilization zebrafish Assay for Swim Bladder Malformation (AID 2283654);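 further: swim bladder malformation in each larva scored yes or no under brightfield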
Procedure, shortened: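 Tropical 5D embryos dechorionated at 4 hpf; 1 embryo/well from 6 hpf; static, sealed, dark exposure at 28C until 120 hpf; final DMSO 0.64%; 5uM trimethyltin chloride positive control; swim bladder defect recorded yes/no; dead embryos not scored.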

[6] = Tanguay_ZF_120hpf_TRUN_legacy: (Legacy) Oregon State University Tanguay Lab 120 Hour Post-fertilization zebrafish Assay for Truncated Body (AID 2283655)
Procedure, shortened: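 Binary presence/absence of truncated body is recorded at 120 hpf by brightfield, with non-mortality endpoints skipped after death. Exposure is static from 6 hpf in sealed dark plates at 28C, using dechorionated wild-type zebrafish, 0.64% DMSO.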

[7] = Tanguay_ZF_120hpf_NC_legacy: (Legacy) Oregon State University Tanguay Lab 120 Hour Post-fertilization zebrafish Assay for Notochord and Tail Malformation (AID 2283656)
Procedure, shortened: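 Binary notochord-distortion calls, made by brightfield inspection, form the read-out; activity is fitted in the positive direction against DMSO. Exposure ran statically from 6 to 120 hpf at 28C with 0.64% DMSO.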

[8] = tested on: Thyroperoxidase (TPO), gene 54314; experiment: CCTE_Simmons_AUR_rTPO: CCTE's Amplex UltraRed Assay for Thyroperoxidase (TPO) Inhibition, Simmons Lab (AID 2283662);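 on AC50: potency for loss of signal meaning inhibition of peroxidase activity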
Procedure, shortened: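 Rat thyroid microsomes (5 ug protein) with 25 uM Amplex UltraRed and 300 uM H2O2 in 200 mM phosphate buffer, 30 min at 37C in dark; fluorescence 544/590 nm. Eight concentrations, 5 nM–87.5 uM final, 0.5% DMSO, triplicate biological replicates.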

[9] = CCTE_Simmons_CellTiterGLO_HEK293T: Viability Assessment in CCTE's Assays for Thyroperoxidase (TPO) Inhibition, Simmons Lab (AID 2283665);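 on AC50: cells exposed to compound for 24 h before readout; actives reduce ATP signal below DMSO vehicle meaning cytotoxicity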
Procedure, shortened: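 Luminescent ATP readout (CellTiter-Glo, 20 min at room temperature) after 24 hr exposure of HEK293T cells to 5 nM–87.5 uM final compound; signal loss relative to DMSO vehicle indicated cytotoxicity; dichlone titrated as positive control.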

[10] = Tanguay_ZF_120hpf_TR_legacy: (Legacy) Oregon State University Tanguay Lab 120 Hour Post-fertilization zebrafish Assay for Touch Response (AID 2283667)
Procedure, shortened: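 Binary touch-response call at 120 hpf, analysed as gain of signal versus DMSO baseline. Wild-type 5D larvae, static exposure at 28C, 0.64% DMSO final; 5uM trimethyltin chloride as positive control.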

[11] = CCTE_Padilla_ZF_144hpf_TERATOSCORE: (Legacy) CCTE's 144 Hour Post-fertilization zebrafish Assay Teratoscore, Padilla Lab (AID 2283679; active means hit-call score of the fitted dose curve at least 0.9, where 1 is the maximum; inactive means score below 0.9;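 on AC50: zebrafish embryos with chorions exposed by immersion from 6-8 hpf to 5 dpf with daily renewal; teratogenicity score from eye scoring of death hatching and malformations at 144 hpf; higher score means more developmental defects relative to DMSO baseline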)
Procedure, shortened: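 Larvae scored by eye at 144 hpf for death, hatching and malformations after a day in clean Hanks'. Before that, daily-renewed exposure at 80 uM (0.4% DMSO, 26C) from roughly 6-8 hpf through 5 dpf, 4 embryos per chemical.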

[12] = Tanguay_ZF_120hpf_ActivityScore_legacy: (Legacy) Oregon State University Tanguay Lab 120 Hour Post-fertilization zebrafish Assay Score for Activity (AID 2283742);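 on AC50: dechorionated Tropical 5D wild-type zebrafish embryos held singly per well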
Procedure, shortened: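 Dechorionated 5D embryos, one per well, static exposure 6–120 hpf, 28C, sealed and dark; final DMSO 0.64% (vol/vol). Brightfield binary scoring of mortality plus 18 endpoints; gain-of-signal fit versus DMSO baseline.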

[13] = STM_H9_OrnithineISnorm_perc: Stemina devTOX quickPredict H9 human embryonic stem cell (hESC)-based Assay for Ornithine (ORN) Metabolite Biomarker, Normalized (AID 2283712; active means hit-call score of the fitted dose curve at least 0.9, where 1 is the maximum; inactive means score below 0.9;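 further: ornithine released into spent medium during last day measured by mass spectrometry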)
Procedure, shortened: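 UPLC-HRMS readout: endogenous ornithine EIC area / 13C-ORN internal standard, then % of 0.1% DMSO median. H9 hESCs (pluripotent), 72h exposure, re-dosed with fresh media q24h; last 24-h spent media, deproteinized in 40% acetonitrile.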

[14] = STM_H9_CystineISnorm_perc: Stemina devTOX quickPredict H9 human embryonic stem cell (hESC)-based Assay for Cystine (CYSS) Metabolite Biomarker, Normalized (AID 2283713; active means hit-call score of the fitted dose curve at least 0.9, where 1 is the maximum; inactive means score below 0.9)
Procedure, shortened: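 UPLC-HRMS read-out: endogenous cystine peak area in spent medium, normalized to isotope-labeled internal standard and to median of 0.1% DMSO controls. Pluripotent H9 cells, 72h exposure, daily medium/compound replenishment; medium from last 24h sampled.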

[15] = STM_H9_OrnCyssISnorm_ratio: Stemina devTOX quickPredict H9 human embryonic stem cell (hESC)-based Assay for Ornithine (ORN):Cystine (CYSS) Ratio (AID 2283714)
Procedure, shortened: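 UPLC-HRMS of spent media: ORN/CYSS ratio of internal-standard-normalized percentages, DMSO (0.1%) baseline. Pluripotent H9 hESCs, 72h exposure, daily re-dosing with fresh media; last 24h media collected.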

## CCCN(C1CCN(C(=O)C2CCNCC2)CC1)[C@@H]1CCc2ccc(OC)cc2C1
[1]
  outcome: inactive
[2]
  outcome: inactive
[3]
  outcome: inactive
[4]
  outcome: inactive
[5]
  outcome: inactive
[6]
  outcome: inactive
[7]
  outcome: inactive
[8]
  outcome: inactive
[9]
  AC50: 18.2 µM (active)
[10]
  outcome: inactive
[11]
  outcome: inactive
[12]
  outcome: inactive

## Clc1nc(Cl)c(Cl)c(Cl)c1Cl
[1]
  outcome: inactive
[2]
  outcome: inactive
[3]
  outcome: inactive
[4]
  outcome: inactive
[5]
  outcome: inactive
[6]
  outcome: inactive
[7]
  outcome: inactive
[10]
  outcome: inactive
[11]
  AC50: 8.13 µM (active)

## C[C@](N)(Cc1ccc(O)c(O)c1)C(=O)O
[1]
  outcome: inactive
[2]
  outcome: inactive
[3]
  outcome: inactive
[4]
  outcome: inactive
[5]
  outcome: inactive
[6]
  outcome: inactive
[7]
  outcome: inactive
[8]
  AC50: 0.696 µM (active)
[9]
  AC50: 39.8 µM (active)
[10]
  outcome: inactive
[12]
  outcome: inactive

## CC(C)=CCCC(C)CCO (stereo not drawn)
[1]
  outcome: inactive
[2]
  outcome: inactive
[3]
  outcome: inactive
[4]
  outcome: inactive
[5]
  outcome: inactive
[6]
  outcome: inactive
[7]
  outcome: inactive
[8]
  outcome: inactive
[9]
  outcome: inactive
[10]
  outcome: inactive

## CC(C)CCCCCCCOC(=O)CCCCC(=O)OCCCCCCCC(C)C
[1]
  outcome: inactive
[2]
  outcome: inactive
[3]
  outcome: inactive
[4]
  outcome: inactive
[5]
  outcome: inactive
[6]
  outcome: inactive
[7]
  outcome: inactive
[10]
  outcome: inactive
[11]
  outcome: inactive

## CCCCCCCCCCCCCCCO
[1]
  outcome: inactive
[2]
  outcome: inactive
[3]
  outcome: inactive
[4]
  outcome: inactive
[5]
  outcome: inactive
[6]
  outcome: inactive
[7]
  outcome: inactive
[10]
  outcome: inactive

## C=CCCCCCCCCC(=O)O
[1]
  outcome: inactive
[2]
  outcome: inactive
[3]
  outcome: inactive
[4]
  outcome: inactive
[5]
  outcome: inactive
[6]
  outcome: inactive
[7]
  outcome: inactive
[10]
  outcome: inactive
[11]
  AC50: 60.1 µM (active)
[12]
  outcome: inactive

## COc1ccc(-n2nc(C(F)F)cc2-c2ccc(S(C)=O)cc2)cc1 (stereo not drawn)
[1]
  AC50: 48.1 µM (active)
[2]
  AC50: 12.8 µM (active)
[3]
  outcome: inactive
[4]
  outcome: inactive
[5]
  outcome: inactive
[6]
  outcome: inactive
[7]
  outcome: inactive
[10]
  AC50: 38.2 µM (active)
[11]
  AC50: 88.9 µM (active)

## O=P(OC(CCl)CCl)(OC(CCl)CCl)OC(CCl)CCl
[1]
  AC50: 40.3 µM (active)
[2]
  AC50: 30 µM (active)
[3]
  AC50: 33.9 µM (active)
[4]
  outcome: inactive
[5]
  AC50: 25.9 µM (active)
[6]
  AC50: 36.2 µM (active)
[7]
  outcome: inactive
[8]
  outcome: inactive
[9]
  outcome: inactive
[11]
  AC50: 14.3 µM (active)
[13]
  outcome: inactive
[14]
  outcome: inactive
[15]
  outcome: inactive
[12]
  AC50: 38.3 µM (active)

## CC(C)=CCC/C(C)=C/CO
[1]
  outcome: inactive
[2]
  AC50: 31.6 µM (active)
[3]
  outcome: inactive
[4]
  outcome: inactive
[5]
  outcome: inactive
[6]
  outcome: inactive
[7]
  outcome: inactive
[10]
  outcome: inactive
[11]
  AC50: 15.4 µM (active)
[12]
  outcome: inactive

## Fc1ccccc1[C@@H](F)COC1CCC(Nc2ncnc3[nH]ncc23)CC1 (stereo partly drawn)
[1]
  outcome: inactive
[2]
  outcome: inactive
[3]
  outcome: inactive
[4]
  outcome: inactive
[5]
  outcome: inactive
[6]
  outcome: inactive
[7]
  outcome: inactive
[10]
  outcome: inactive
[11]
  AC50: 13.8 µM (active)
[13]
  outcome: inactive
[14]
  outcome: inactive
[15]
  outcome: inactive
[12]
  outcome: inactive

## CC(C)=CCC/C(C)=C\CO
[1]
  outcome: inactive
[2]
  outcome: inactive
[3]
  outcome: inactive
[4]
  outcome: inactive
[6]
  outcome: inactive
[7]
  outcome: inactive
[8]
  AC50: 8.64 µM (active)
[9]
  outcome: inactive
[10]
  outcome: inactive
[12]
  outcome: inactive

## COCCOc1cc2cc(C(=O)NC3CCN(C(C)C)CC3)n(CC(=O)Nc3ccc(Cl)cn3)c2cn1
[1]
  outcome: inactive
[2]
  outcome: inactive
[3]
  outcome: inactive
[4]
  outcome: inactive
[5]
  outcome: inactive
[6]
  outcome: inactive
[10]
  outcome: inactive
[12]
  outcome: inactive

## CC(C)(O)c1coc(S(=O)(=O)NC(=O)Nc2c3c(cc4c2CCC4)CCC3)c1
[1]
  outcome: inactive
[2]
  outcome: inactive
[3]
  outcome: inactive
[4]
  outcome: inactive
[5]
  outcome: inactive
[6]
  outcome: inactive
[8]
  AC50: 7.6 µM (active)
[9]
  AC50: 22.4 µM (active)
[10]
  outcome: inactive
[12]
  outcome: inactive

## O=c1[nH]c2ccc(S(=O)CCN3CCC(Cc4ccc(F)cc4)CC3)cc2o1 (stereo not drawn)
[1]
  outcome: inactive
[2]
  outcome: inactive
[3]
  outcome: inactive
[4]
  outcome: inactive
[6]
  outcome: inactive
[13]
  outcome: inactive
[14]
  AC50: 3.91 µM (active)
[15]
  AC50: 5 µM (active)
[12]
  outcome: inactive

## Cn1c(=O)c2c(ncn2C)n(C)c1=O
[1]
  outcome: inactive
[2]
  outcome: inactive
[3]
  outcome: inactive
[4]
  outcome: inactive
[5]
  outcome: inactive
[6]
  outcome: inactive
[7]
  outcome: inactive
[10]
  outcome: inactive
[13]
  outcome: inactive
[14]
  AC50: 181 µM (active)

## O=C1CCC(N2C(=O)c3ccccc3C2=O)C(=O)N1 (stereo not drawn)
[1]
  outcome: inactive
[2]
  outcome: inactive
[3]
  outcome: inactive
[4]
  outcome: inactive
[5]
  outcome: inactive
[6]
  outcome: inactive
[7]
  outcome: inactive
[13]
  AC50: 0.124 µM (active)
[14]
  outcome: inactive
[15]
  AC50: 0.121 µM (active)

## CC1(C)C(=O)N(Br)C(=O)N1Br
[1]
  outcome: inactive
[2]
  outcome: inactive
[3]
  outcome: inactive
[4]
  outcome: inactive
[5]
  outcome: inactive
[7]
  outcome: inactive
[10]
  outcome: inactive
[11]
  outcome: inactive
[12]
  outcome: inactive

## CCN(C(=O)c1cc(C)cc(OC[C@H](C)Nc2ccncc2)c1)C(C)C
[1]
  outcome: inactive
[2]
  outcome: inactive
[3]
  outcome: inactive
[4]
  outcome: inactive
[6]
  outcome: inactive
[7]
  outcome: inactive
[10]
  outcome: inactive
[13]
  outcome: inactive
[14]
  AC50: 7 µM (active)
[15]
  AC50: 7 µM (active)
[12]
  outcome: inactive

## CCCCCCCCO
[1]
  outcome: inactive
[2]
  outcome: inactive
[3]
  outcome: inactive
[5]
  outcome: inactive
[6]
  outcome: inactive
[10]
  outcome: inactive

## CC(O)CN(CCN(CC(C)O)CC(C)O)CC(C)O (stereo not drawn)
[1]
  outcome: inactive
[2]
  outcome: inactive
[3]
  outcome: inactive
[4]
  outcome: inactive
[5]
  outcome: inactive
[6]
  outcome: inactive
[10]
  outcome: inactive
[12]
  outcome: inactive

## O=C(O)c1cc(N=Nc2ccc(S(=O)(=O)Nc3ccccn3)cc2)ccc1O
[1]
  outcome: inactive
[2]
  outcome: inactive
[3]
  outcome: inactive
[5]
  outcome: inactive
[6]
  outcome: inactive
[7]
  outcome: inactive
[12]
  outcome: inactive
